Compounds without any hit were thinned out: in the full panel of roughly 83,000, 20% have a hit.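 In brief: 96-well plates, 48 h treatment, single concentration, percent growth endpoint.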 Active and inactive are the calls of the source. The calls were made as follows: active = growth percent below 10; inactive = the rest.
What follows are molecules tested on SW-620 colon (assay: NCI-60 one-dose screen, 48 h (100 = growth as untreated, 0 = no growth, -100 = all killed)). Conditions: 10 µM unless noted.

| SMILES | growth |
| --- | --- |
| O=C(NNC(=O)N1c2ccccc2C=Cc2ccccc21)c1ccc2ccccc2c1 | 101% (inactive) |
| CCc1cnc(=S)n(-c2ccccc2)c1 | 104% (inactive) |
| CC1(C)C(=O)/C(=C\c2ccc(C(F)(F)F)cc2)C[C@]2(C)[C@H]3CC[C@@H]4[C@H]5[C@H](C(=O)/C=C/c6ccc(C(F)(F)F)cc6)CC[C@]5(CO)CC[C@@]4(C)[C@]3(C)CC[C@@H]12 | 98.3% (inactive) |
| CC(C)(C)OC(=O)NC(CSCc1ccccc1)C(=O)ON1C(=O)CCC1=O (centres undefined) | 105% (inactive) |
| C/C(=C\c1ccc(OCC(=O)O)c(Cl)c1Cl)[N+](=O)[O-] | 114% (inactive) |
| CC(C)CC1NC(C)(C)CO1 (centres undefined) | 106% (inactive) |
| CC(NNC(C)c1ccccc1)c1ccccc1 (centres undefined) | 96.1% (inactive) |
| CC(C)(C)n1cc(-c2ccnc(NCCCNS(=O)(=O)c3ccc(C(F)(F)F)cc3)c2)c(-c2cccc(O)c2)n1 | 0.471% (active) |
| CC(C)(C)n1cc(-c2ccnc(NCCCNS(=O)(=O)c3ccc(Br)cc3)c2)c(-c2cccc(O)c2)n1 | 7.75% (active) |
| Cn1cc(-c2cnc3ccc(NC(=O)Nc4ccc(F)c(Br)c4)cc3n2)cn1 | 39.8% (inactive) |
| CC(C)(C)c1[nH]nc2c1C(c1cc3ccccc3[nH]c1=O)Nc1cc(C(=O)Nc3ccc(Cl)cc3)ccc1N2 (centres undefined) | 66.3% (inactive) |
| CC(C)(C)N1CCC1C(N)=O (centres undefined) | 97.7% (inactive) |
| CC(C)(C)n1cc(-c2ccnc(NCCCNS(=O)(=O)c3ccc(Cl)cc3)c2)c(-c2cccc(O)c2)n1 | -38% (active) |
| O=C(NNC(=O)N1c2ccccc2C=Cc2ccccc21)c1ccccc1 | 107% (inactive) |
| CC(C)(C)n1cc(-c2ccnc(NCCNS(=O)(=O)c3ccc(Cl)cc3)c2)c(-c2cccc(O)c2)n1 | 28% (inactive) |
| Clc1ccccc1-c1nc2ccccc2[nH]1 | 94.6% (inactive) |
| CC(C)(C)n1cc(-c2ccnc(NCCNS(=O)(=O)c3ccc(C(F)(F)F)cc3)c2)c(-c2cccc(O)c2)n1 | 25.9% (inactive) |
| CC(=O)Oc1csc(N(C(C)=O)c2cc(C(=O)O)cc(C(=O)O)c2)n1 | 96.1% (inactive) |
| COc1ccc(-c2nc(/C=N/Nc3cc(C)nc4ccc(Cl)cc34)c(C)o2)cc1 | -88.6% (active) |
| CCOC(=O)CC(=O)OC | 98.8% (inactive) |
| CN1C=CN(Cc2ccc(-c3ccccn3)nc2)[CH-]1.CN1C=CN(Cc2ccc(-c3ccccn3)nc2)[CH-]1.[Au+3] | 36.2% (inactive) |
| c1ccc(-c2nnc(-c3ccccn3)s2)nc1 | 99.8% (inactive) |
| O=[N+]([O-])c1cc(S(=O)(=O)Oc2ccccc2)ccc1Cl | 23.5% (inactive) |
| OCc1ncc(-c2ccccc2)s1 | 106% (inactive) |
